Source: PubChem BioAssay AID1159580 (chemical genetic matrix, 2015)
Out of some 5,500 compounds screened, about 2,000 (36%) were called active. Another 18% or so got no clear call; they are omitted. No stated cut-off is given here; in the data, active means normalized growth mostly below about 0.91 (no sharp cut-off); inconclusive means no clear call, values can overlap the other calls; inactive means mostly above about 0.92. This is one part of the list.

Assay: chemical genetic growth profiling, strain panel (AID 1159580);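 further: tested at 20 µM; growth read once vehicle control cultures reached saturation at 30 °C; 1 = growth at the plate median or of vehicle wells; lower values mean less growth of the strain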
Settings: S. cerevisiae deletion strains, growth OD
[1] = locus YAL013W, strain DEP1, hits give low values
[2] = locus YBR229C, strain ROT2, hits give low values
[3] = locus YDL101C, strain DUN1, hits give low values
[4] = locus YDR150W, strain NUM1, hits give low values
[5] = locus YEL061C, strain CIN8, hits give low values
[6] = locus YGR078C, strain PAC10, hits give low values
[7] = locus YHR030C, strain SLT2, hits give low values
[8] = locus YHR087W, strain rtc3, hits give low values
[9] = locus YJR043C, strain POL32, hits give low values
[10] = locus YJR075W, strain HOC1, hits give low values
[11] = locus YLR039C, strain RIC1, hits give low values
[12] = locus YLR058C, strain SHM2 (second series), hits give low values
[13] = locus YLR085C, strain ARP6, hits give low values
[14] = locus YLR262C, strain YPT6, hits give low values
[15] = locus YML094W, strain GIM5, hits give low values
[16] = locus YMR219W, strain ESC1, hits give low values
[17] = locus YMR263W, strain SAP30, hits give low values
[18] = locus YNL153C, strain GIM3, hits give low values
[19] = locus YNL298W, strain CLA4 (second series), hits give low values
[20] = locus YNL322C, strain KRE1, hits give low values
[21] = locus YNR030W, strain Alg12, hits give low values
[22] = locus YOL006C, strain TOP1, hits give low values
[23] = locus YPL055C, strain LGE1, hits give low values
[24] = locus YPL241C, strain CIN2, hits give low values
[25] = locus YPR135W, strain CTF4, hits give low values

Measured: normalized growth

Cc1cc(NC(=O)c2c(-c3c(Cl)cccc3Cl)noc2C)c([N+](=O)[O-])cc1C
inactive: [1] 1.01 | [2] 1.01 | [3] 1.08 | [4] 1.03 | [5] 1 | [6] 1.04 | locus YGR229C, strain SMI1, hits give low values 0.975 | [7] 1.02 | [8] 0.969 | [9] 1.02 | [10] 1 | [11] 1.04 | [12] 0.983 | [13] 0.999 | [14] 0.967 | [15] 0.992 | [16] 0.992 | [17] 1.04 | [18] 1.04 | [19] 1.04 | [20] 0.981 | [21] 0.975 | [22] 0.987 | [23] 0.996 | [24] 1.01 | [25] 0.995

CCN(CC)CCNC(=O)c1c(-c2c(Cl)cccc2Cl)noc1C
inactive: [1] 0.996 | [2] 1.01 | locus YCL061C, strain MRC1, hits give low values 1.02 | [3] 1 | [4] 0.903 | [5] 1.04 | [6] 1.01 | [7] 1.07 | [8] 0.998 | [9] 1.03 | [10] 0.982 | [11] 1.16 | [12] 0.99 | [13] 1.05 | [14] 1.15 | [15] 1.02 | [16] 1.01 | [17] 0.992 | [18] 0.99 | [19] 1.05 | [20] 1 | [21] 1.02 | [22] 1.03 | [23] 0.99 | [24] 1.01 | [25] 0.973
